Assay outcomes as filed in PubChem.
MBNL1 CUG block – inhibitors of human MBNL1 binding to CUG repeat RNA; Q9NR56; TR-FRET MBNL1-His/biotin-(CUG)12 binding, 665/545 ratio; Potency, µM (titrated, usually from 57.5 µM), for the others: top-dose activity change, negative = inhibition, actives largely listed as inhibitors; 0.036% of 280,000 active; AID 2675; active = well fitted inhibition curve with a large enough effect in the signal ratio, with a control signal flat, not every such curve was filed as active; inconclusive = small, poorly fitted or top-dose-only effect, or effect the other way, or a change in a side signal; inactive = no such curve, though single readings can be large or run the other way; the % refers to the signal ratio; note: potency is the fitted concentration of half-maximal effect; % is set by controls: 0 for no effect and ±100 for the full control effect
Target sequence (Q9NR56 whole entry, looked up): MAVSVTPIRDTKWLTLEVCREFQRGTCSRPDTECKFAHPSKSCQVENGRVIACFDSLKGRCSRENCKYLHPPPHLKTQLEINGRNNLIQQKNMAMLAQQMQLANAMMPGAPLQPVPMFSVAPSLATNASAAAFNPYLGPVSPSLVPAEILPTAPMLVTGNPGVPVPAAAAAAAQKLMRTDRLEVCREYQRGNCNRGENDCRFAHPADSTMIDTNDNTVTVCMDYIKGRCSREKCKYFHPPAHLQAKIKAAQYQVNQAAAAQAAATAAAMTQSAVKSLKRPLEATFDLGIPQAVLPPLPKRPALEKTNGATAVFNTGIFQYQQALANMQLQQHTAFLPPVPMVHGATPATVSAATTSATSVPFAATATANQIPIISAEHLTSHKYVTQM
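Compounds (final 92 nM to 58 uM) are added to His-tagged MBNL1 and biotin-(CUG)12, then terbium anti-His antibody and streptavidin-XL665 (5 nM final). After 60 min at room temperature, the 665/545 nm ratio is read.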
PTHR1 agonist – agonists of human PTHR1 parathyroid hormone receptor; Q03431; HEK293 GP2 PTHR1 cells, GloSensor cAMP luminescence, 1 h; Potency, µM (series often up to 115 µM), without a hit: at the highest dose activation, hits mostly activators; 0.075% of 410,000 active; AID 743266; note: potency is the fitted concentration of half-maximal effect; nearly all actives have a fitted effect of over 55% in size
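HEK-293-derived GP2 cells expressing PTHR1 and a GloSensor cAMP reporter, 3,000/well, plated overnight, given luciferin plus IBMX (each 0.5 mM as added) for 1 h at 37 °C, then compound for 1 h at 37 °C. Luminescence was read after 15 min at room temperature.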
CBFb RUNX1 block – CBF-beta/RUNX1 interaction disruption. Q01196+Q13951. AlphaScreen CBFb-His/RUNX1-biotin binding, biochemical. Potency, µM (doses to about 59.8 µM), inactives show at the highest dose activity, negative = inhibition, hits mostly inhibitors. 230,000 tested, under 10 active; note: % of control where 0% means no effect
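His-tagged CBF-beta and biotinylated RUNX1 (30 nM each) were premixed 20 min at room temperature, exposed to compound for 15 min, then given nickel-chelate and streptavidin AlphaScreen beads (50 ng each). After 90 min, AlphaScreen signal was read.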
D3 antag – antagonists of human D3 dopamine receptor | P35462 | max response, negative = inhibition, % | 2.5% of 360,000 active | D3R cells, DiscoveRx beta-arrestin luminescence, antagonist mode; active compounds read low; in the data active = max response below about -50%; inconclusive = no clear call, values can overlap the other calls; note: % is set by controls: 0 for no effect and ±100 for the full control effect
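Cells plated overnight at 1500 cells/well, then exposed to library compounds with dopamine controls for 90 minutes at 37 degrees C. DiscoveRx reagent added for 30–60 minutes at room temperature; luminescence read, quantitative HTS format.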
a7 integrin act – integrin-mediated muscular dystrophy alleviation activation; alpha7betagal myoblasts, beta-gal FDG fluorescence, 48 h; Potency, µM (top dose mostly 38.3 µM), without a hit: top-dose activation, most hits filed as activators; 0.064% of 350,000 active;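 note: potency is the fitted concentration of half-maximal effect; 100% = response of the positive control SU9516; nearly all actives have a fitted effect of over 60% in size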
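alpha7betagal+/- myoblasts (passage 13, 250/well) treated 48 h at 37C with compounds at 1:260 dilution of DMSO stock. Lysed, then beta-galactosidase activity read as FDG fluorescence (ex 480/em 540) after 30 min, with pre-read for autofluorescence.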
DRD3 agonist – agonists of human D3 dopamine receptor. P35462. D3R DiscoveRx beta-arrestin cells, luminescence, 90 min. max activation, %. 0.58% of 410,000 active; in the data active = max activation above about 30%; note: 0% is about no effect
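Agonist-mode cell screen: cells plated at 1500/well and incubated overnight at 37 °C, then exposed to library compounds for 90 min at 37 °C. Detection reagent was added for 30–60 min at room temperature, and luminescence was read.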
Active calls of the source: *; i = inactive; u = inconclusive; x = no result shown; [ ] = dose if it differs, or a comment. An excerpt weighted towards active compounds, which were near 2.8% of everything screened. Unless noted, calls come from the whole dose curve; as a rule, active = well fitted curve in the direction sought with a large enough effect; inconclusive = small, poorly fitted or top-dose-only effect, or another doubt; inactive = no such curve, though single readings can be large; an effect the other way counts as inactive or inconclusive.

SMILES	MBNL1 CUG block	PTHR1 agonist	CBFb RUNX1 block	D3 antag	a7 integrin act	DRD3 agonist
C/C=C(\C)C(=O)NCCN1C2=NC[C@H](Cc3ccccc3)N2C[C@@H]1Cc1ccc(OC)cc1	x	-5%	x	-52*	-16%	0
CCOC(=O)N1CCN(C(=O)CNC(=O)c2nn(-c3ccc(OC)c(Cl)c3)c(=O)c3ccccc23)CC1	u	-12%	x	60	0%	9
S=c1[nH]nc(Nc2ccc(Cl)cc2)s1	0%	-24%	-4%	102	33%	-3
CC1CC1C(=O)OCC(=O)NC(=O)c1ccc(C(C)(C)C)cc1 (stereo not drawn)	x	i	x	19	25%	39*
COc1ccc(/C=C/CN2CCCC(CO)(Cc3cccc(Cl)c3)C2)cc1 (stereo not drawn)	-7%	i	-7%	-60*	-61%	-17
CCCCC1=CC2=C(c3ccco3)C(=O)C(C)(OC(=O)c3ccc(OC)cc3)C(=O)C2=CN1CC1CC1 (stereo not drawn)	43%	3%	u	-64*	12%	-36
Cn1c(=O)cc(SCC(=O)NCCc2ccc(Cl)cc2)c2cc(Cl)ccc21	x	-15%	x	x	x	-6
CCC(=O)c1ccc(OCC(O)CN2CCN(c3ccccn3)CC2)cc1 (stereo not drawn)	0%	0%	x	-20	15%	91*
CCC1(c2ccc(F)cc2)NC(=O)N(CC(=O)NCC(=O)Nc2cccc(C)c2C)C1=O (stereo not drawn)	x	i	x	-19	16%	-12
COc1ccc(-c2nc3sc(CCNC(=O)C(=O)Nc4ccccc4C#N)c(C)n3n2)cc1	x	-11%	x	x	x	-13
Cc1nnc(SCC(=O)NC(=O)Nc2ccc3c(c2)OCCO3)s1	-1%	i	7%	-70*	-67%	-11
O=C(NN=Cc1ccc2c(c1)OCO2)NN=Cc1ccc2c(c1)OCO2	x	i	x	45	20%	46*
COc1ccccc1-c1cc(C(F)(F)F)nc(S(=O)(=O)CCCC(=O)Nc2cccnc2Cl)n1	-1%	-27%	-5%	-52*	-72%	-15
CC(C)=C[C@@H]1C[C@H](C)[C@H]2CC[C@H](C)c3c(O)c(O)c(C)c1c32	x	-25%	x	0	0%	-23
CC(C)CC(=O)Nc1nnc(SCC(=O)Nc2nccs2)s1	1%	-10%	x	-13	-2%	-6
COc1ccc(OCCN2CCC(C(=O)NC(c3ccc(Cl)cc3)c3cnccn3)CC2)cc1 (stereo not drawn)	x	-25%	x	u	x	-13
O=C(NCC(c1cccs1)N1CCOCC1)c1cc(-c2ccc(F)cc2)nc2ccccc12 (stereo not drawn)	6%	-20%	-11%	-69*	20%	-13
CCOC(=O)CCCCC(=O)c1[nH]c(=O)[nH]c1CSc1nc(-c2ccccc2)c(C#N)c(=O)[nH]1	7.1µM*	5%[57.5 µM]	-13%	9	u	9
Cc1ccc(NC(=O)c2ncn(-c3ccccc3)n2)cc1Cl	x	-11%	x	x	x	-15
O=C1C(Cc2ccccc2)Nc2ncnc(N3CCN(c4ccccc4)CC3)c2N1Cc1ccc(Cl)cc1 (stereo not drawn)	x	-24%	x	-128*	-35%	-45
CCc1ccc(OCC(=O)Nc2ccc(N3CCN(S(C)(=O)=O)CC3)cc2)cc1	7%	-33%	10%	4	-7%	4
CCOC(=O)C1=C(C)NC(=S)NC1/C=C/c1ccccc1 (stereo not drawn)	-2%	-24%	-7%	-21	8%	-8
COc1cccc(OCCCCN2CCCCC2)c1	-7%	i	12%	-83*	-7%[7.66 µM]	-33
Cc1ccccc1OCC(=O)N(Cc1ccc(C(C)C)cc1)C1CCS(=O)(=O)C1 (stereo not drawn)	x	i	x	x	x	6
Cc1ccc(SCc2cc(=O)[nH]c(Nc3nc(C)c4cccc(C)c4n3)n2)cc1	7%	i	-1%	-84*	6%	-7
Nc1nc(CN2CCN(c3cccc(Cl)c3)CC2)nc(N2CCCc3ccccc32)n1	5%	-19%	-28%	-77*	0%	16
N#Cc1ccc(C23CC4(C2)[C@H](CN(CC2CCCCC2)[C@@H]4c2ccccc2)C3c2ccc(Cl)nc2)cc1 (stereo partly drawn)	2%	-7%	-2%	-72*	16%	17
